Unmarked numbers belong to inactive results. Records with an inconclusive call do not appear. A call without a number means that no potency is given here. The source made the active and inactive calls. Unless noted, the call rests on the fitted dose curve; in most records, active means well fitted curve in the direction sought with a large enough effect in the repeat runs; inconclusive means weak or mixed curves; inactive means no such curve, though single readings can be large; an effect the other way counts as inactive or inconclusive.
Legend:
[1] = qHTS assay to identify small molecule agonists of H2AX (AID 1224845; active means well fitted activation curve with a large enough effect in the signal ratio in the repeat runs, not every such curve was filed as active; the % refers to the signal ratio)
Method in brief: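 Wild-type CHO-K1 cells plated overnight, then exposed 3 hr at 37C to compounds at 15 concentrations (0.76% DMSO). Lysed, then HTRF anti-pH2AX(S139)-cryptate/anti-H2AX-d2 detection after 24 hr at room temperature; emissions 665 and 620 nm.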

[2] = qHTS assay to identify small molecule agonists of the hypoxia (HIF-1) signaling pathway (AID 1224846; active means well fitted activation curve with a large enough effect in the signal ratio in the repeat runs, not every such curve was filed as active; the % refers to the signal ratio)
Method in brief: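 HRE-bla ME-180 cells (beta-lactamase reporter under hypoxia response element) were plated at 2,000 cells/well in medium with 0.5% dialyzed FBS, rested 5 hrs, then given compounds in DMSO for 17 hrs at 37C, 5% CO2. Reporter induction was read with CCF4-AM FRET substrate.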

[3] = qHTS assay to identify small molecule agonists of H2AX - cell viability counter screen (AID 1224847; calls by dose curve; further: top concentration of the series differs between compounds; nearly all actives have a fitted effect of over 30% in size)
Method in brief: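 Quantitative HTS viability measurement: CHO-K1 wild-type cells in serum (10% FBS) medium, short 3 hr drug exposure at 37C with 0.76% DMSO, CellTiter-Glo luminescent detection.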

[4] = qHTS assay to identify small molecule antagonists of the estrogen related receptor (ERR) signaling pathway from Tox21 library (AID 1224848); further: nearly all actives have a fitted effect of over 50% in size; further: potency means the concentration at half of the fitted maximal effect
Method in brief: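 Cells: ERR line, 2,000/well; 6 h preincubation 37 C/5% CO2. Cpd in DMSO via pin tool; 18 h, 37 C. ONE-Glo, 30 min RT, luminescence.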

[5] = qHTS assay to identify small molecule agonists of the estrogen related receptor (ERR) signaling pathway from Tox21 library (AID 1224849; calls by dose curve; further: nearly all actives have a fitted effect of over 15% in size); conditions: ERR reporter cell line, ONE-Glo luciferase, 18 h; at 92.4 µM (top of the series) unless noted
Method in brief: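 ERR reporter cell line (NTP) seeded, rested 6 h at 37 C/5% CO2, then pinned with Tox21 compounds in DMSO. After 18 h at 37 C, ONE-Glo luciferase luminescence was read following 30 min at room temperature.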

[6] = qHTS RealTime-Glo MT Cell Viability Assay in HepG2 cells - 24 hour (AID 1224867); further: nearly all actives have a fitted effect of over 50% in size
Method in brief: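 Cells + NanoLuc/prosubstrate dispensed (600 cells/well) → 5 h at 37 C/5% CO2 → compounds in DMSO transferred → 40 h incubation at 37 C, luminescence read at 0, 8, 16, 24, 32, 40 h.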

[7] = qHTS RealTime-Glo MT Cell Viability Assay in HEK293 cells - 32 hour (AID 1224868); further: nearly all actives have a fitted effect of over 50% in size; further: potency means the concentration at half of the fitted maximal effect; on activity change, negative = cytotoxic: top concentration of the series differs between compounds
Method in brief: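 Tox21 10K qHTS, HEK293, 600 cells/well, RealTime-Glo reagent co-dispensed with cells; 5 h preincubation, compound by pintool, 37 C, luminescence at 0–40 h.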

[8] = A CellTox Green Cytotoxicity Assay to monitor cytotoxicity in HEK293 cells - 0 hour (AID 1224869); further: nearly all actives have a fitted effect of over 50% in size
Method in brief: (§1)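 HEK293 cells premixed with CellTox Green dye were seeded at 600 cells/well and left 5 h at 37 C/5% CO2 before pin transfer of 23 nL compound in DMSO. Fluorescence from dye bound to dead-cell DNA was read during 40 h treatment.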

[9] = qHTS RealTime-Glo MT Cell Viability Assay in HepG2 cells - 40 hour (AID 1224870); further: nearly all actives have a fitted effect of over 50% in size
Method in brief: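 HepG2 cells mixed with RealTime-Glo MT reagents (NanoLuc plus cell-permeant prosubstrate) were seeded at 600 cells/well, incubated 5 h at 37 C/5% CO2, then pinned with compounds in DMSO; nonlytic luminescence tracked viability during 40 h treatment.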

[10] = A CellTox Green Cytotoxicity Assay to monitor cytotoxicity in HEK293 cells - 40 hour (AID 1224871); further: nearly all actives have a fitted effect of over 45% in size
Method in brief: as §1

SMILES | Potency [1] | outcome [2] | Potency [3] | Potency [4] | activity change, positive = activation [5] | Potency [6] | Potency [7] | Potency [8] | Potency [9] | Potency [10] | activation (H2AX phosphorylation) [1] | activation [2] | activity change, negative = cytotoxicity [3] | activity, negative = inhibition [4] | activity change, negative = cytotoxicity [6] | activity change, negative = cytotoxic [7] | cytotoxicity [8] | activity change, negative = cytotoxic [9] | cytotoxicity increase [10]
C=CC[N+]1([C@H]2C[C@H]3[C@@H]4CC[C@H]5C[C@H](OC(C)=O)[C@@H](N6CCCCC6)C[C@]5(C)[C@H]4CC[C@]3(C)[C@H]2OC(=O)CC)CCCCC1 | inactive | inactive | inactive | inactive | -0.214% [at 42.5 µM] | inactive | inactive | inactive | inactive | inactive |  |  |  |  |  |  |  |  | 
CN(C)CCCOc1nn(Cc2ccccc2)c2ccccc12 | inactive | inactive | inactive | inactive | -2.65% [at 42.5 µM] | inactive |  | inactive |  | inactive |  |  |  |  |  |  |  |  | 
CC(C)(C)c1cc(O)c(C(C)(C)C)cc1O | inactive | inactive | inactive | 24.3 µM (active) | -60.5% | inactive | 24.5 µM (active) | inactive | inactive | inactive |  |  |  |  |  |  |  |  | 
O=C(CCN1CCN2CCCC2C1)N1c2ccccc2Sc2ccc(Cl)cc21 (centres undefined) |  |  |  |  | -13.2% [at 19 µM] |  |  |  |  |  | -2.77% [at 31.6 µM] | -0.917% [at 15.8 µM] | -4.72% [at 31.6 µM] | -23.7% [at 19 µM] | -4.92% [at 15.8 µM] | -23% [at 15.8 µM] | -5.19% [at 15.8 µM] | -2.23% [at 15.8 µM] | 2.75% [at 15.8 µM]
CC(C)NCC(O)c1cc(O)cc(O)c1 (centres undefined) | inactive | inactive | inactive | inactive | 10.5% [at 42.5 µM] | inactive | inactive | inactive |  | inactive |  |  |  |  |  |  |  |  | 
O=C(O)C1CCC(C(=O)O)CC1 (centres undefined) | inactive | inactive | inactive | inactive |  | inactive | inactive | inactive | inactive | inactive |  |  |  |  |  |  |  |  | 
O=C1[C@H](CC[C@H](O)c2ccc(F)cc2)[C@@H](c2ccc(O)cc2)N1c1ccc(F)cc1 | inactive | inactive | inactive | 26.6 µM (active) | -42.1% [at 42.5 µM] | inactive | 19 µM (active) | inactive | inactive | inactive |  |  |  |  |  |  |  |  | 
CCN(CC)CCNC(C(=O)OCCC(C)C)c1ccccc1 (centres undefined) | inactive | inactive | inactive | inactive | 0.0727% [at 42.5 µM] | inactive | inactive | inactive | inactive | inactive |  |  |  |  |  |  |  |  | 
CCOc1nc2cccc(C(=O)O)c2n1Cc1ccc(-c2ccccc2-c2nn[nH]n2)cc1 | inactive | inactive | inactive | inactive | 4.21% [at 42.5 µM] | inactive | inactive | inactive | inactive | inactive |  |  |  |  |  |  |  |  | 
CCCCCC(CO)CCC (centres undefined) | inactive | inactive | inactive | inactive | 2.67% | inactive | inactive | inactive | inactive | inactive |  |  |  |  |  |  |  |  | 
CCOc1ccc(NC(=O)CC(C)=O)cc1 | inactive | inactive | inactive | inactive | -8.93% | inactive | inactive | inactive | inactive | inactive |  |  |  |  |  |  |  |  | 
Nc1nc(N)c(-c2ccccc2)s1 | inactive | inactive | inactive | inactive | 3.26% [at 42.5 µM] | inactive | inactive | inactive | inactive | inactive |  |  |  |  |  |  |  |  | 
CCCCCCCCN(C)C | inactive | inactive | inactive | inactive | 2.41% | inactive | inactive | inactive | inactive | inactive |  |  |  |  |  |  |  |  | 
C#CCOC(=O)[C@@H](C)Oc1ccc(Oc2ncc(Cl)cc2F)cc1 | inactive | inactive | inactive | inactive | -13.6% | inactive | inactive | inactive |  | inactive |  |  |  |  |  |  |  |  | 
Cc1ccc(C(N)=O)cc1N | inactive | inactive | inactive | inactive | -0.06% | inactive | inactive | inactive | inactive | inactive |  |  |  |  |  |  |  |  | 
C=CCCCCCC | inactive | inactive | inactive | inactive | 4.67% | inactive | inactive | inactive | inactive | inactive |  |  |  |  |  |  |  |  | 
CCCCCCCCC(CO)CCCCCC (centres undefined) | inactive | inactive | inactive | inactive | 4.04% | inactive | inactive | inactive | inactive | inactive |  |  |  |  |  |  |  |  | 
NC1CCN(c2nc3c(cc2F)c(=O)c(C(=O)O)cn3-c2ccc(F)cc2F)C1 (centres undefined) | inactive | inactive | inactive | inactive |  | inactive | inactive | inactive | inactive | inactive |  |  |  |  |  |  |  |  | 
CC[C@H](C)[C@H](N)C(=O)O | inactive | inactive | inactive | inactive | 5.77% [at 42.5 µM] | inactive | inactive | inactive | inactive | inactive |  |  |  |  |  |  |  |  | 

Source: PubChem BioAssay (Tox21)
